Several values for one entry are separate records, joined by “and”; a condition that tells them apart may be missing. Identical values can stand only once. Among all 69,000 compounds or so, about 2,600 (3.8%) were called active. Rule as the data show it: active = activity change below about -70% (passing the limit was not always enough); inconclusive = no clear call, values can overlap the other calls. The sample as a whole holds a higher share of actives than the screen did. More than one record can exist for a structure, and the calls need not agree.
Test: T. gondii growth inhibition with IFN-gamma, primary screen, cell-based (AID 1259416);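 also: host cells are HeLa cells infected with Toxoplasma gondii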
Details: Toxoplasma gondii growth in IFN-gamma-treated host cells; stronger effect = lower value; concentration not given here

SMILES	activity change, negative = inhibition
O=C(Nc1nc(-c2ccc(Br)cc2)cs1)c1c(O)c2ccccc2[nH]c1=O	8.75% (inactive)
Cc1cc(Nc2cc(CN3CCOCC3)c3nc(C)c(Cc4ccc(Cl)cc4F)n3n2)n[nH]1	-78.1% (active)
O=C(Nc1ccccc1Oc1ccc(F)cc1)C1CC(=O)N(Cc2cccnc2)C1 (centres undefined)	18.8% (inactive)
CC(=O)N1CCn2c(-c3cnn(C)c3)cnc2C12CCN(S(=O)(=O)C1CC1)CC2	7.11% (inactive)
C=CCOCC1c2c(ncn2C(C)C)CCN1C(=O)CC (centres undefined)	-6.91% (inactive)
COc1ccc(-c2cc(C)cnc2-n2cnnc2)cn1	4.46% (inactive)
CC(C(=O)NC1CC1)N1CCc2[nH]nc(-c3ccc(-c4ccccc4)cc3)c2C1 (centres undefined)	13.6% (inactive)
COCc1ncn2c1CN(C(=O)c1cnc(C)cn1)CCC2	16.2% (inactive)
COc1ccccc1-c1nc(Cc2noc(-c3cccnc3)n2)c(C)o1	-62.2% (inactive)
CN(C)C(=O)[C@@]12CCCN(Cc3cccs3)C[C@@H]1CN(Cc1cnn(C)c1)C2	-0.124% (inactive)
COc1ccc(NC(=O)c2cc3c(s2)CCN3C(=O)C2CC2)cc1	23.2% (inactive)
Cc1ccc(S(=O)(=O)Nc2ccc3c(c2)C(=O)N([C@H](C)CO)C[C@@H](C)[C@H](CN(C)S(=O)(=O)c2cccs2)OCCCC[C@@H](C)O3)cc1	-131% (active)
COc1ccc(-c2[nH]ncc2CNC(=O)Cc2cccnc2)cc1	-20.6% (inactive)
CCc1cc(CN2CCCC2c2nc3ccc(C)cc3[nH]2)on1 (centres undefined)	9.45% (inactive)
O=C(CCn1cnnn1)NCc1cnn2ccccc12	1.34% (inactive)
CC1(C)[C@@H](O[C@H]2O[C@H](C(=O)O)[C@@H](O)[C@H](O)[C@@H]2O[C@@H]2O[C@H](C(=O)O)[C@@H](O)[C@H](O)[C@H]2O)CC[C@@]2(C)[C@H]3C(=O)C=C4[C@@H]5C[C@@](C)(C(=O)O)CC[C@]5(C)CC[C@@]4(C)[C@]3(C)CC[C@@H]12	15.6% (inactive)
Cc1ccc(C2c3[nH]c4ccccc4c3CCN2C(=O)c2cccc(C)c2)cc1 (centres undefined)	226% (inactive)
O=C(Sc1cccs1)c1csc(C2COc3ccccc3O2)n1 (centres undefined)	-96.7% (active)
CC1(C)Cc2cc(-c3cncn3CCNC3CCS(=O)(=O)C3)ccc2O1 (centres undefined)	2.55% (inactive)
COc1cccc(CC2(CO)CCN(c3ncnc4sccc34)CC2)c1	-61.2% (inactive)
CC1=C(C(=O)NCCCN2CC(C)CC(C)C2)C2(CCN(Cc3ccccc3)CC2)OC1=O (centres undefined)	-65.1% (inactive)
C[C@H]1CN([C@@H](C)CO)C(=O)CCCn2cc(nn2)CO[C@@H]1CN(C)S(=O)(=O)c1cccc(C#N)c1	24.6% (inactive)
Cc1ccc(S(=O)(=O)Nc2cncc(C(=O)NCC(C)C)c2)cc1	-16.9% (inactive)

SMILES	activity change, negative = inhibition
COc1cccc(-c2cccc3[nH]ccc23)n1	35.3% (inactive)
C=CCOCC12CCCOC1CCN(S(=O)(=O)c1cccnc1)C2 (centres undefined)	40.1% (inactive)
CCc1cn[nH]c1C1CCN(C(=O)C2COc3c(cccc3OC)C2)CC1 (centres undefined)	-0.504% (inactive)
COCc1ncc(CN2CCC(Cc3cccc(C(=O)O)c3)C2)cn1 (centres undefined)	3.4% (inactive)
Cc1cc(C)c(/C=C2\C(=O)Nc3ccccc32)[nH]1	22% (inactive) and -75.5% (active)
Clc1cccc(-c2nnc(-c3nc(NC4CCCC4)c4ccccc4n3)o2)c1	-77.4% (active)
COc1ncccc1CN1CCc2[nH]cnc2C1Cc1ccccc1 (centres undefined)	-52.3% (inactive)
CN(CC1Cc2ccccc2O1)S(=O)(=O)NCc1ccccc1 (centres undefined)	0.376% (inactive)
COc1ccc(NC(=O)c2cccc(CN3C[C@@H](C)O[C@@H](C)C3)c2)cc1	26.7% (inactive)
CCSCCN(C(=O)c1nnc2nc(C)cc(C)n12)C1CCCCC1	-3.21% (inactive)
CO[C@@H]1CN(C)C(=O)c2cc(NC(C)=O)ccc2OC[C@H](C)N(C(=O)Cc2ccccn2)C[C@@H]1C	163% (inactive)
COc1cccc(C(=O)Nc2ccc(-c3nc(Cn4nc(C)c(C)c4C)c(C)o3)cc2)c1	-97.6% (active)
O=C(NCc1ccccc1F)c1c(O)c2cccnc2n(-c2cccc(F)c2)c1=O	-102% (active)
O=C(CN1CCCC1=O)N1CCCC2(C=Cc3ccccc3O2)CC1 (centres undefined)	-13.8% (inactive)
CCc1cnc(N2[C@H](C#N)[C@H](c3ccccc3-c3ccccc3C)[C@H]2CO)s1	18.5% (inactive)
O=C(COc1ccc(C(=O)c2ccccc2)cc1)NC1CCN(Cc2ccccc2)CC1	25.7% (inactive)
C[C@H]1O[C@@H](O[C@H]2[C@@H](O)C[C@H](O[C@H]3[C@@H](O)C[C@H](O[C@H]4CC[C@]5(C)C6C[C@@H](O)[C@]7(C)[C@@H](C8=CC(=O)OC8)CC[C@]7(O)C6CC[C@@H]5C4)O[C@@H]3C)O[C@@H]2C)C[C@H](O)[C@@H]1O (some centres undefined)	-64.8% (inactive) and -73.6% (active)
Cc1nc2cc(C(=O)NC3(c4ccc5c(c4)OCO5)CCCC3)ccc2s1	-5.47% (inactive)
O=C1CCCN1CC1CN(c2ncc(F)cn2)Cc2nccn2C1 (centres undefined)	4.1% (inactive)
CCOC(=O)c1nc(NCCc2c[nH]c3ccc(Cl)cc23)c2c(C)noc2n1	46.7% (inactive)
O=C(Nc1ccccc1N1CCOCC1)NC1CCN(C(=O)OCc2ccccc2)CC1	-86.9% (active)
CCOc1cccc(CC(=O)N2CCc3c([nH]c4ccccc34)C2c2ccc(F)cc2)c1OCC (centres undefined)	-74.9% (active)
Cc1cccn2cc(C(=O)NC[C@@H]3CCNC[C@H]3O)nc12	-3.48% (inactive)

SMILES	activity change, negative = inhibition
CCCC(=O)NCCc1sc(-c2cccc(F)c2)nc1C	257% (inactive)
CC(C)(C)CC(=O)OCC(=O)[C@@]1(O)CCC2C3CCC4=CC(=O)C=C[C@]4(C)C3[C@@H](O)C[C@@]21C (some centres undefined)	6.39% (inactive)
O=C(NCc1cccnc1)C1=NOC2(CCCN(C(=O)Cc3ccc(F)cc3)C2)C1 (centres undefined)	53.7% (inactive)
COc1ccc(OC)c(NC(=O)N2CCc3nc(-c4ccc(C)cc4)sc3C2)c1	-112% (active)
COc1ccc(-c2noc(CSc3nc(C)cc(=O)[nH]3)n2)cc1OC	32.8% (inactive)
COCCNC(=O)C[C@@H]1CC[C@H]2[C@H](COc3ccc(NS(=O)(=O)c4ccc(Cl)cc4)cc3C(=O)N2C)O1	-37.6% (inactive)
CC(C)CN1CCC2(C=C(C(=O)N(C)C)c3ccccc32)CC1	-81.7% (active)
Cc1nn(CC(=O)N(C)Cc2ccccc2)c(=O)c2nc(-c3ccccc3)sc12	-55.4% (inactive)
CC(C)CN1CCS(=O)(=O)[C@H]2CCN(S(=O)(=O)N(C)C)CC[C@@H]21	-5.98% (inactive)
Cc1nnsc1CNC(=O)CC1CCc2ccccc21 (centres undefined)	-7.08% (inactive)
O=C(Nc1ccc(OCc2ccccc2)cc1)OCC1CN(Cc2ccccc2)CCO1 (centres undefined)	-88.7% (active)
CC(C)(C)c1ccc(Oc2ccc(NC(=O)Cc3cccs3)cn2)cc1	-76.9% (active)
O=C1c2ccc(Nc3ccc(F)cc3F)cc2CCc2ccc(OC[C@H](O)CO)cc21	-74% (active)
CC(=O)Nc1ccc(NC(=O)CSc2nnnn2C2CCCCC2)cc1	2.96% (inactive)
COC1C2CCC1N(C(=O)COc1ccccc1C)CCO2 (centres undefined)	-5.26% (inactive)
CNc1ccc(Cl)cc1C(=O)NCCN(C)S(C)(=O)=O	-31% (inactive)
Cc1cccc(C(=O)N2CCC3(CC2)CC(CC(=O)NCC2CC2)c2ccccc2O3)n1 (centres undefined)	0.492% (inactive)
C[C@@H]1CN([C@@H](C)CO)C(=O)c2cc(NS(C)(=O)=O)ccc2O[C@@H]1CN(C)C	-0.62% (inactive)
CNc1nc(N2CCN(Cc3nccn3C(C)C)CC2)nc2c1CCC2	8.7% (inactive)
O=C1N[C@H](c2ccccc2)COCc2cn(nn2)CC[C@H]1Cc1cccc(Cl)c1	-2.88% (inactive)
CCS(=O)(=O)N1CCC2(CC1)CN(S(=O)(=O)c1ccc(C)cc1)[C@H](CO)c1[nH]c3cc(OC)ccc3c12	268% (inactive)
Cc1ccsc1C(=O)Nc1ccc(-c2nc(Cn3cccn3)c(C)o2)cc1	-12.6% (inactive)
Cc1cccc(C)c1NC(=O)c1nnn(Cc2nc(-c3ccccc3)oc2C)c1C	-62.3% (inactive)

SMILES	activity change, negative = inhibition
Cc1ccc(S(=O)(=O)Nc2cccc3c2O[C@H](CN(C)C(=O)Nc2ccc(C(F)(F)F)cc2)[C@@H](C)CN([C@@H](C)CO)C3=O)cc1	16.3% (inactive)
Cc1cc(C(=O)N2CCc3c(COCCN(C)C)cncc3C2)no1	-28.8% (inactive)
Cn1nc(C(=O)O)c2ccccc2c1=O	58.7% (inactive)
COc1ccc(OC)c(CNC(=O)Cn2ncc3c(N4CCCC4)ncnc32)c1	7.89% (inactive)
CCc1ccc(-n2cc3c(=O)n(C)c(=O)n(C)c3c2)cc1	-61.6% (inactive)
CCCN1CCn2cc(C(=O)N3CCN(c4cccc(OC)c4)CC3)nc2C1	15% (inactive)
CC(C(=O)NCc1ccccc1F)N(c1ccccc1)S(C)(=O)=O (centres undefined)	12.1% (inactive)
O=C(NCCc1nnc2n1CCNCC2)C1(c2ccccc2)CC12CCCC2 (centres undefined)	-3.83% (inactive)
FC(F)(F)c1cccc2c(N3CCN(C4CCOCC4)CC3)ccnc12	-46.1% (inactive)
CN(C)C(=O)c1cccc(-c2ccccc2[C@@H]2[C@@H](CO)N(C(=O)C3CCCCC3)[C@H]2C#N)c1	-9.68% (inactive)
CCc1nc(CN2CCC3(CC2)C(=O)N(CCc2ccccc2)C(=O)N3C)c(C)[nH]1	-3.85% (inactive)
COc1ccc2c3c(n(C)c2c1)[C@@H](CO)N(C)CC31CN(S(=O)(=O)c2cccs2)C1	36% (inactive)
Cn1nnc(-c2ccc(C(=O)NC(CN3CCCCC3)c3ccccc3)cc2)n1 (centres undefined)	-0.396% (inactive)
COc1ccc(S(=O)(=O)N2CCOCC2)cc1NC(=O)COc1ccccc1	-52.6% (inactive)
COCc1nnn2c1CN(Cc1ccc(C)s1)CCC2	-49.3% (inactive)
CN1C2CCN(Cc3nccs3)CC2C[C@H]1Cn1cncn1 (some centres undefined)	4.21% (inactive)
O=C(Cn1ncc2c(N3CCN(c4ccccn4)CC3)ncnc21)NCc1ccc(F)c(Cl)c1	-16.9% (inactive)
O=C(NCc1ccc(F)cc1)c1c(O)c2cccnc2n(-c2cccc(F)c2)c1=O	-108% (active)
COc1ccc(-c2nc3ccccc3n2-c2cc(C(C)(C)C)c(O)c(C(C)(C)C)c2)cc1	-86.1% (active)
Cn1c(SCc2csc(C3CCCCC3)n2)nc2ccccc2c1=O	-80.1% (active)

From PubChem BioAssay AID1259416 (Broad Institute, 2018)
